Gal4-VP16 FLuc: counter-screen for ROR gamma inhibitors: Gal4-VP16 reporter; Potency, µM (highest dose often 53.6 µM), without a hit: at the top dose activity, negative = inhibition, usual class: inhibitors; 310,000 compounds, 3.5% hits; Drosophila S2 Gal4-VP16 UAS-luciferase, luminescence, 20 h;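 note: Gal4-VP16 expression switched on by copper sulfate through the metallothionein promoter; % is set by controls: 0 for no effect and ±100 for the full control effect; nearly all actives have a fitted effect of over 50% in size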
SW480 rereplic: inducers of DNA re-replication in SW480 colon cancer cells; SW480 DNA re-replication, Hoechst DNA content imaging, 48 h; Potency, µM (titrated, usually from 46.1 µM), for inactives: top-dose re-replication activation, hits mostly activators; 340,000 compounds, 1.8% hits; AID 624297; note: % of control where 0% means no effect; nearly all actives have a fitted effect of over 55% in size
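Cells (250 per well) received 23 nL compound or DMSO by pin tool and were kept 48 hr at 37 C, 5% CO2. Nuclei were then stained with Hoechst for 40 min and scanned for DNA content.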
RORg inh: inhibitors of mouse ROR gamma transcriptional activity. P51450. Drosophila S2 Gal4-RORgamma UAS-luciferase reporter, 20 h. Potency, µM (series often up to 53.6 µM), inactives show top-dose activity change, negative = inhibition, usual class: inhibitors. 310,000 compounds, 5.4% hits. AID 2551; note: % is set by controls: 0 for no effect and ±100 for the full control effect; nearly all actives have a fitted effect of over 60% in size
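Schneider cells (Drosophila), stable Gal4 DBD–ROR gamma + UAS-luc; 1 hr cmpd preincubation; Cu2+ induction 700 uM final; 20 hr ambient; luminescence.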
MCF10A rerep: inducers of DNA re-replication in MCF 10A breast cells. MCF 10A DNA re-replication, Hoechst nuclear intensity, 48 h. Potency, µM (series often up to 46.1 µM), for the others: top-dose activity, positive = re-replication, actives largely listed as activators. AID 624296. 350,000 compounds, 2.9% hits; note: % of control where 0% means no effect; nearly all actives have a fitted effect of over 50% in size
ELG1 DNA repair: blocks ELG1-dependent DNA repair in HEK293T cells; HEK293T ELG1-luciferase reporter, luminescence, 16 h; DNA damage induced by 5-fluorouridine; Potency, µM (doses to about 46.1 µM), for the others: at the top dose activity change, negative = inhibition, most hits filed as inhibitors; 330,000 compounds, 2.3% hits; AID 504467; note: % is set by controls: 0 for no effect and ±100 for the full control effect; nearly all actives have a fitted effect of over 55% in size
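Quantitative HTS, concentration-response format. 2,000 cells/well co-treated with 5-fluorouridine and compound, 16 hr in 5% CO2 at 37 °C; ONE-Glo luminescence read after 30 min.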
The depositor's hits bear a star; ? = inconclusive; . = not tested or not shown; [ ] = another dose, or the depositor's remark. Shown are actives, neighbours in structure and some others; about 10% of the full set was active somewhere. Calls come from the whole dose curve; as a rule, active = well fitted curve in the direction sought with a large enough effect; inconclusive = small, poorly fitted or top-dose-only effect, or another doubt; inactive = no such curve, though single readings can be large; an effect the other way counts as inactive or inconclusive. Potency is the fitted concentration of half-maximal effect.

SMILES | Gal4-VP16 FLuc | SW480 rereplic | RORg inh | MCF10A rerep | ELG1 DNA repair
CCOc1c(O)ccc(/C=C2\SC(=S)NC2=O)c1[N+](=O)[O-] | 10.4% | 26.2% | 27.0% | 25.9µM* | 1.9%
NC(=O)CC(NC(=O)Cc1ccc(Br)cc1)c1ccc(N2CCC(Cc3ccccc3)CC2)c([N+](=O)[O-])c1 (stereo unspecified) | ? | ? | ? | ? | 8.3%
CCc1nc(SCC(=O)c2ccc3c(c2)OCCO3)c2ccccc2n1 | ? | ? | -14.6% | ? | ?
CCc1cccc(NC(=O)C2CCCN2S(=O)(=O)c2ccc3c(c2)CC(C)N3C(C)=O)c1 (stereo unspecified) | -2.7% | 2.5% | -0.3% | 16.4% | ?
CC(CSc1nc2ccccc2s1)Cn1c(N2CCCC2)nc2c1c(=O)[nH]c(=O)n2C (stereo unspecified) | -0.8% | 0.3% | ? | 15.4% | 14.6µM*
COc1ccc(/C=C/C(=O)OCC(=O)Nc2ccc(N3CCOCC3)cc2)cc1OC | -25.4% | -14.0% | -4.1% | 5.3% | 17.3%
CN1CCN(S(=O)(=O)c2ccc(NC(=S)NC(=O)c3ccc(Cl)cc3)cc2)CC1 | ? | -0.5% | 3.16µM* | ? | ?
Cc1nc2ccc(NS(=O)(=O)c3c(C)c(C)cc(C)c3C)cc2s1 | -21.0% | ? | ? | ? | .
Nc1nc(-c2ccccc2)c(-c2ccccc2)n1N | 1.41µM* | -15.9% | 0.398µM* | ? | 20.5%
O=[N+]([O-])c1ccc(-n2cnc3ccccc32)c([N+](=O)[O-])c1 | ? | ? | -28.9% | ? | 23.1µM*
COc1cccc(N/C(C)=C/C(=O)c2ccc(Br)cc2)c1 | ? | 0.2% | ? | 20.6µM* | ?
COc1ccc(CNc2ncnc3ccc(-c4c(C)noc4C)cc23)cc1 | -3.7% | . | -1.1% | . | .
COCCNc1ncnc2ccc(-c3ccc(C(=O)N(C)C)cc3)cc12 | 5.7% | . | -2.1% | . | .

Screens deposited in PubChem by National Center for Advancing Translational Sciences (NCATS).
